# The supplement of paper PMC4709259
# Structures can show the parent of a compound that is named as a salt. ± gives the standard deviation.
# Experiments:
# [1] = test system: Jurkat; assay: mean cell size (FSC-A) relative to DMSO control (fraction of control); higher = larger cells; settings: 48 h
# Summary of the method: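 Jurkat cells at 600 cells/µl were incubated for 1 h and then treated for 48h with the Enzo Screen-Well FDA Approved Drug Library v2.0 at 25µM, with DMSO at 0.9% (v/v) final. Compounds that reduced counts below 20% of controls were retested in 10-fold dilutions down to 25nM. Cell count and mean cell size, taken as forward scatter area, were measured by flow cytometry relative to solvent-only controls. Each plate carried 6-12 controls, and values are means of 3 biological replicates.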
# [2] = test system: Jurkat; assay: cell count relative to DMSO control (fraction of control); higher = more cells (less growth inhibition); settings: 48 h
SMILES,mean cell size [1],cell count [2]
CC(C)Cn1cnc2c(N)nc3ccccc3c21 [Imiquimod] (concentration: 25 µM),0.936 ± 0.018,0.44 ± 0.15
CCCc1nc(C)c2c(=O)nc(-c3cc(S(=O)(=O)N4CCN(CC)CC4)ccc3OCC)[nH]n12 [Vardenafil] (concentration: 25 µM),0.966 ± 0.021,0.646 ± 0.099
Fc1ccc([C@@H]2CCNC[C@H]2COc2ccc3c(c2)OCO3)cc1 [Paroxetine·HCl] (concentration: 2.5 µM),1.01 ± 0.059,0.24 ± 0.057
Cc1cccc(C)c1OCC(=O)N[C@@H](Cc1ccccc1)[C@@H](O)C[C@H](Cc1ccccc1)NC(=O)[C@H](C(C)C)N1CCCNC1=O [Lopinavir] (concentration: 25 µM),0.8546 ± 0.0077,0.373 ± 0.029
CC1(C)C[C@@H]1C(=O)N/C(=C\CCCCSC[C@H](N)C(=O)O)C(=O)O [Cilastatin·Na] (concentration: 25 µM),0.942 ± 0.011,1.03 ± 0.092
CC(=O)N(O)CCCCCNC(=O)CCC(=O)N(O)CCCCCNC(=O)CCC(=O)N(O)CCCCCN [Deferoxamine Mesylate] (concentration: 25 µM),1.09 ± 0.053,0.496 ± 0.062
CN(C)C(=O)C(CCN1CCC(O)(c2ccc(Cl)cc2)CC1)(c1ccccc1)c1ccccc1 [Loperamide·HCl] (concentration: 25 µM),0.988 ± 0.033,0.572 ± 0.18
CCCCNC(=O)NS(=O)(=O)c1ccc(C)cc1 [Tolbutamide] (concentration: 25 µM),0.976 ± 0.032,0.606 ± 0.22
C[C@@H](c1ncncc1F)[C@](O)(Cn1cncn1)c1ccc(F)cc1F [Voriconazole] (concentration: 25 µM),0.963 ± 0.043,0.682 ± 0.1
